Reference: PMC7862700, “An all-to-all approach to the identification of sequence-specific readers for epigenetic DNA modifications on cytosine”

How the values were obtained:
Experiment in all cases: DAPPL (digital affinity profiling via proximity ligation, sequencing); 10 mM Tris-HCl pH 7.5, 50 mM NaCl, 1 mM DTT, 4% glycerol, room temperature, 30 min; GST-TFs on glutathione beads, 16-mer random dsDNA library, 0.1% formaldehyde crosslink after washing; high values mean tight binding
[1] = molecular target: T1, FLI1 (Homo sapiens, UniProt Q01543 1-452); settings: protein: recombinant; tags: N-terminal GST; dsDNA, one strand shown
T1 sequence: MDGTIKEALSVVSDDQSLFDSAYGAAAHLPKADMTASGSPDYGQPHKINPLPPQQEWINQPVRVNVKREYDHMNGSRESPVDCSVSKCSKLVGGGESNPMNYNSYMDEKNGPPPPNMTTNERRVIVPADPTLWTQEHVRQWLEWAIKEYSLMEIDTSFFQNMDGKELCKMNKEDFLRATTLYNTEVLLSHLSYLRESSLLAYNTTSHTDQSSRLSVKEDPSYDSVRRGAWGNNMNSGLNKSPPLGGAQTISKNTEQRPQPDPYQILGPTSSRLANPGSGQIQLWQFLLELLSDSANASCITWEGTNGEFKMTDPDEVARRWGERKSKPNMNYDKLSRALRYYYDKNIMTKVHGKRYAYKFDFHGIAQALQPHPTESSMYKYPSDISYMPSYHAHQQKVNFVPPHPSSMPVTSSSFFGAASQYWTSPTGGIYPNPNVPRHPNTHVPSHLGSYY
In short: (§1)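 Pools were built from human transcription factors expressed in yeast as GST fusions, captured on glutathione beads and DNA-barcoded, along with a tag-only sample. Incubation with 200 nmole of a 16-mer random double-stranded DNA library lasted 30 min at room temperature in Tris/NaCl/DTT/glycerol buffer, and was followed by washing, 0.1% formaldehyde crosslinking, proximity ligation, PCR amplification and Illumina NextSeq500 sequencing. Binding signal is the quotient of each hexamer's read frequency for a factor and its frequency for the tag-only sample.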

[2] = molecular target: T2, ELK1 (Homo sapiens, UniProt P19419 1-428); settings: protein: recombinant; tags: N-terminal GST; dsDNA, one strand shown
T2 sequence: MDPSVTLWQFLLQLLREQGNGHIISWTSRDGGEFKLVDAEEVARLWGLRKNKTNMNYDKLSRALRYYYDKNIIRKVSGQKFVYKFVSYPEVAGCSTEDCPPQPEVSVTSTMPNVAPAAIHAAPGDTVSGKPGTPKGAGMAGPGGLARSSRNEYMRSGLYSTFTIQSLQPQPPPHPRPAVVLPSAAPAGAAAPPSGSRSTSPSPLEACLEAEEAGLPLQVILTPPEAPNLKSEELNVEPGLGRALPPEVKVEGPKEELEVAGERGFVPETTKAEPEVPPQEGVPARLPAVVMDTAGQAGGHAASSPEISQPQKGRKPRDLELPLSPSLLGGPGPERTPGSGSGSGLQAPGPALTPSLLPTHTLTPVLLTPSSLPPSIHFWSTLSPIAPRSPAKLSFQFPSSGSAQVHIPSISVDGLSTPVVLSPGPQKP
In short: as §1

[3] = molecular target: T3, GABPA (Homo sapiens, UniProt Q06546 1-454); settings: protein: recombinant; tags: N-terminal GST; dsDNA, one strand shown
T3 sequence: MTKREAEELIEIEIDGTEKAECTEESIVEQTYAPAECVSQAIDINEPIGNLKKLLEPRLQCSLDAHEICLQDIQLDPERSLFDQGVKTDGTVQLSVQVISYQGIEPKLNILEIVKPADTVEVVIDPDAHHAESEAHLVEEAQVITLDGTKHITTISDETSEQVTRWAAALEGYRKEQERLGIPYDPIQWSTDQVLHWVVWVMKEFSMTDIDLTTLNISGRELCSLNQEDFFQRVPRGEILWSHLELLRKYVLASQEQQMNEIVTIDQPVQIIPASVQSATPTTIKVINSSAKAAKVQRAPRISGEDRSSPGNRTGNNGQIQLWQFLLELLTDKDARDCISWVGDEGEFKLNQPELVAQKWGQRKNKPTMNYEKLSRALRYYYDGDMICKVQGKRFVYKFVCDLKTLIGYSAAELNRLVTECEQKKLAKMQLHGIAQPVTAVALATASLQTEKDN
In short: as §1

[4] = molecular target: T4, ERG (Homo sapiens, UniProt P11308 1-479); settings: protein: recombinant; tags: N-terminal GST; dsDNA, one strand shown
T4 sequence: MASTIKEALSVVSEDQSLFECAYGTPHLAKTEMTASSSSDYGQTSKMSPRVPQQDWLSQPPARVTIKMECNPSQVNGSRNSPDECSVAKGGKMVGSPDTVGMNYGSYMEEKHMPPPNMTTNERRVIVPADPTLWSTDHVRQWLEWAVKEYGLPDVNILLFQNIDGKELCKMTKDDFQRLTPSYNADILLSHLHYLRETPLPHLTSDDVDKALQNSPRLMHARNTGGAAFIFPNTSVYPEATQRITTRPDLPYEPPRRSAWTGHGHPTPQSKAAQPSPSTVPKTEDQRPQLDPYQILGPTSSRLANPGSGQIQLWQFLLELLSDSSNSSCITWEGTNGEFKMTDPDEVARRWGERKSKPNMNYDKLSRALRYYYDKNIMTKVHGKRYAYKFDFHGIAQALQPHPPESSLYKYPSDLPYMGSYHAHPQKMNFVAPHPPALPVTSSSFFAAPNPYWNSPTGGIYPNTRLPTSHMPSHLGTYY
In short: as §1

[5] = molecular target: ELF1 (Homo sapiens, UniProt P32519 1-619); settings: protein: recombinant; tags: N-terminal GST; dsDNA, one strand shown
Chain of ELF1 (P32519 whole entry): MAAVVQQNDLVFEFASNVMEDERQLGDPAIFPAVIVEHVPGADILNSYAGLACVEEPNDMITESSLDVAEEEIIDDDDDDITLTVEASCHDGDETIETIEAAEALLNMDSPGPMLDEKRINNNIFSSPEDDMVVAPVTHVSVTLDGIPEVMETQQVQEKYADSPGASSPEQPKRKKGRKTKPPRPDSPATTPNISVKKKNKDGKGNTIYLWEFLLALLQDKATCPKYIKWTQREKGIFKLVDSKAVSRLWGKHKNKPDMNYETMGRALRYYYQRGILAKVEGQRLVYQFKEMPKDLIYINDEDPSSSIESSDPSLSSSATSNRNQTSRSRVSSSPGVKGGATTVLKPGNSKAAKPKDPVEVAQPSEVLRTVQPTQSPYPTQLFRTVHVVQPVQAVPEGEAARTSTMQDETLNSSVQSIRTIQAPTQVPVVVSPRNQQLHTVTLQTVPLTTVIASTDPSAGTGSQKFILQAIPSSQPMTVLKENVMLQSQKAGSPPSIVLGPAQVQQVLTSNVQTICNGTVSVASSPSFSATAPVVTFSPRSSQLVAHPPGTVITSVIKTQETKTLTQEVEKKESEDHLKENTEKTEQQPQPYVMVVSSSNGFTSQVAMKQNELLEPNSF
In short: as §1

[6] = molecular target: T5, EHF (Homo sapiens, UniProt Q9NZC4 1-300); settings: protein: recombinant; tags: N-terminal GST; dsDNA, one strand shown
T5 sequence: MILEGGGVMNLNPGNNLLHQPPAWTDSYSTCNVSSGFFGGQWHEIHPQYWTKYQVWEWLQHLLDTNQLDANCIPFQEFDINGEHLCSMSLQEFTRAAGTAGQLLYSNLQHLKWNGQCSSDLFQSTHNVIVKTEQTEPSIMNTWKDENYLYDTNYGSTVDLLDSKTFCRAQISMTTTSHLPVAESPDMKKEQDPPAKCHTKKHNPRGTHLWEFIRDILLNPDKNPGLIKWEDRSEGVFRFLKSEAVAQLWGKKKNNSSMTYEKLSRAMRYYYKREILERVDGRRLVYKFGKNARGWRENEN
In short: as §1

[7] = molecular target: SPI1 (Homo sapiens, UniProt P17947 1-270); settings: protein: recombinant; tags: N-terminal GST; dsDNA, one strand shown
In short: as §1

[8] = molecular target: SPIB (Homo sapiens, UniProt Q01892 1-262); settings: protein: recombinant; tags: N-terminal GST; dsDNA, one strand shown
Chain of SPIB (Q01892 whole entry): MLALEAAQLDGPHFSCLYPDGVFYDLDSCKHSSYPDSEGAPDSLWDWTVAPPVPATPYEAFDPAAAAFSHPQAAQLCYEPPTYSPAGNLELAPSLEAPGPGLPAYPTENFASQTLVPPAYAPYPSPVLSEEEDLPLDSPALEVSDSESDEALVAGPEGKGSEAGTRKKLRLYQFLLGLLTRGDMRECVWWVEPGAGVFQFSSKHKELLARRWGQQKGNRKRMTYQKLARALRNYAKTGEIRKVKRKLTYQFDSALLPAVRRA
In short: as §1

[9] = molecular target: T6, ELK3 (Homo sapiens, UniProt P41970 1-407); settings: protein: recombinant; tags: N-terminal GST; dsDNA, one strand shown
T6 sequence: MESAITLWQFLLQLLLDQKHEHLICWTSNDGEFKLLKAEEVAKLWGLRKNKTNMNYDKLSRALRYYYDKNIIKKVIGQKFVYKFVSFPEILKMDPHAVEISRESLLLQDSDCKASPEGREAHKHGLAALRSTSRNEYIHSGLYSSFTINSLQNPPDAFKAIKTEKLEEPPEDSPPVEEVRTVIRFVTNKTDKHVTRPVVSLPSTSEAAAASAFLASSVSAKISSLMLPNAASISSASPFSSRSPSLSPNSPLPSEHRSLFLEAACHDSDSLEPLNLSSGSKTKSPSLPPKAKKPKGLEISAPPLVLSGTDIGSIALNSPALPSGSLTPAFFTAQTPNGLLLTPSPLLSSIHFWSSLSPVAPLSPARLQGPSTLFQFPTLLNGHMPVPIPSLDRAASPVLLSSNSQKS
In short: as §1

[10] = molecular target: T7, FEV (Homo sapiens, UniProt Q99581 1-238); settings: protein: recombinant; tags: N-terminal GST; dsDNA, one strand shown
T7 sequence: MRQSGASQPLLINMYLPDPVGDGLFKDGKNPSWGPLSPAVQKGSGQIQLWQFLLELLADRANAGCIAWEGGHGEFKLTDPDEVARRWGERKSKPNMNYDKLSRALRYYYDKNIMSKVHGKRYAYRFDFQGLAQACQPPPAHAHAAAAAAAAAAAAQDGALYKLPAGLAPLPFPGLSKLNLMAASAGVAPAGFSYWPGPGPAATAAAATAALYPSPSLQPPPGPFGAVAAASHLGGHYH
In short: as §1

[11] = molecular target: ETV5 (Homo sapiens, UniProt P41161 1-510); settings: protein: recombinant; tags: N-terminal GST; dsDNA, one strand shown
Chain of ETV5 (P41161 whole entry): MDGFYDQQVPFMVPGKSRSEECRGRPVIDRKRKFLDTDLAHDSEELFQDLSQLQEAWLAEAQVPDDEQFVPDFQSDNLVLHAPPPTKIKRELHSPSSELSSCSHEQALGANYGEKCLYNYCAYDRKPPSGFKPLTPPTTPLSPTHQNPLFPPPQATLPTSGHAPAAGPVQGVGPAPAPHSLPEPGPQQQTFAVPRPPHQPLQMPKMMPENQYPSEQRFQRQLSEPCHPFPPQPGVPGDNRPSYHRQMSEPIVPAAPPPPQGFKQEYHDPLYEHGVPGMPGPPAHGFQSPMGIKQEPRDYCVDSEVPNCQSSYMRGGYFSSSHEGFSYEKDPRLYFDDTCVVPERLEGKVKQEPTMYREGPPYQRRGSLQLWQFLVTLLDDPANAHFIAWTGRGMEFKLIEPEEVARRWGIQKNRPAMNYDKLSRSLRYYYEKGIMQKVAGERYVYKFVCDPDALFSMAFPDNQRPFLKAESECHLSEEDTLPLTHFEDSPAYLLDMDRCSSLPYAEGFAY
In short: as §1

[12] = molecular target: HSF1 (Homo sapiens, UniProt Q00613 1-529); settings: protein: recombinant; tags: N-terminal GST; chain copies: 3; dsDNA, one strand shown
Chain of HSF1 (Q00613 whole entry): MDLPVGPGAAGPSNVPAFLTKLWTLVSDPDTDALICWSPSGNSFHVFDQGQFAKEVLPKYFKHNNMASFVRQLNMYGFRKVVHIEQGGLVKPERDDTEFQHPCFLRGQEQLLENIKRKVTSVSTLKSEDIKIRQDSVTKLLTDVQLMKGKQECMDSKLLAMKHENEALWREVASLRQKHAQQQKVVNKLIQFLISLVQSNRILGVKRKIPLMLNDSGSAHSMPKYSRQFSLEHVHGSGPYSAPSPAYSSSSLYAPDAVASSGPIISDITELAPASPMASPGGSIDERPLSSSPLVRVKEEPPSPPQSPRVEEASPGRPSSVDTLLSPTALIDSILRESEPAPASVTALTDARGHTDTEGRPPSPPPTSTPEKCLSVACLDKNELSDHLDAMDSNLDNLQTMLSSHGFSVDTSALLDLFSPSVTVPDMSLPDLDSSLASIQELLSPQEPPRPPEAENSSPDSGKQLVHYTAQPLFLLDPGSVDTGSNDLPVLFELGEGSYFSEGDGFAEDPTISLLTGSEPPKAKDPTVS
In short: as §1

[13] = molecular target: T8, SPIC (Homo sapiens, UniProt Q8N5J4 1-248); settings: protein: recombinant; tags: N-terminal GST; dsDNA, one strand shown
T8 sequence: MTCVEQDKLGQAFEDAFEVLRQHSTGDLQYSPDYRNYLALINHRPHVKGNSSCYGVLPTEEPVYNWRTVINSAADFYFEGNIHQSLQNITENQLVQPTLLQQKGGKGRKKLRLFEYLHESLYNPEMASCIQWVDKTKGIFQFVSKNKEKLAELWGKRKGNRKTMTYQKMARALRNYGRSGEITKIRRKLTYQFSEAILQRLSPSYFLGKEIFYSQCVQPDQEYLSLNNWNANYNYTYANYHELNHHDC
In short: as §1

[14] = molecular target: ELF4 (Homo sapiens, UniProt Q99607 1-663); settings: protein: recombinant; tags: N-terminal GST; dsDNA, one strand shown
Chain of ELF4 (Q99607 whole entry): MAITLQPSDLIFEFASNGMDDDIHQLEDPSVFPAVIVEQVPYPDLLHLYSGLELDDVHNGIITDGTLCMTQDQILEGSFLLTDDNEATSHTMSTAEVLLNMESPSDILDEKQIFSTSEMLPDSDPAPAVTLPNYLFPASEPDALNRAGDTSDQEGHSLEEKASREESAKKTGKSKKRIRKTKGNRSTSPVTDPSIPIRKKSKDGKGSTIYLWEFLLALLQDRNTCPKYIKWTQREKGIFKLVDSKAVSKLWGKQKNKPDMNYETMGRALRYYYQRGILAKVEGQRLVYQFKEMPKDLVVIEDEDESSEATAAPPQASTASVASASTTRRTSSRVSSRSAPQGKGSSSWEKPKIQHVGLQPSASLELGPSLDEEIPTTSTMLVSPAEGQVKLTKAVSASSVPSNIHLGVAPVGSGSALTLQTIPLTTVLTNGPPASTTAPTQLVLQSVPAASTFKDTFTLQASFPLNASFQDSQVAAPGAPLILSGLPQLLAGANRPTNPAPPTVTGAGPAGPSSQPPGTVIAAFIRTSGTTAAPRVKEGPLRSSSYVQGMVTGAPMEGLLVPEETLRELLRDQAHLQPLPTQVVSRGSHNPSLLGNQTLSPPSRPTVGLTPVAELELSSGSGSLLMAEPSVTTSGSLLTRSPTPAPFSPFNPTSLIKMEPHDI
In short: as §1

[15] = molecular target: T9, ELK4 (Homo sapiens, UniProt P28324-2 1-405); settings: protein: recombinant; tags: N-terminal GST; dsDNA, one strand shown
T9 sequence: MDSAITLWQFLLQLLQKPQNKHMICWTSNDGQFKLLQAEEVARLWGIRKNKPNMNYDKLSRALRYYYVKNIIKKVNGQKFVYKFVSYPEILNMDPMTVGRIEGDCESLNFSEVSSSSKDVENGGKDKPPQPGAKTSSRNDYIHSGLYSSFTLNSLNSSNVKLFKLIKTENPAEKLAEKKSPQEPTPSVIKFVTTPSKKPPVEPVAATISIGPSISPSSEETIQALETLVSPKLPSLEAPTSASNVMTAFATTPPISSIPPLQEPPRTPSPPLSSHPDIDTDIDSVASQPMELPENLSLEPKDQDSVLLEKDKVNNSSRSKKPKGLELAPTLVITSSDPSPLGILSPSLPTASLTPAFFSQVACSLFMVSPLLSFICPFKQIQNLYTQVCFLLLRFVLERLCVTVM
In short: as §1

[16] = molecular target: T10, ETV2 (Homo sapiens, UniProt O00321 1-342); settings: protein: recombinant; tags: N-terminal GST; dsDNA, one strand shown
T10 sequence: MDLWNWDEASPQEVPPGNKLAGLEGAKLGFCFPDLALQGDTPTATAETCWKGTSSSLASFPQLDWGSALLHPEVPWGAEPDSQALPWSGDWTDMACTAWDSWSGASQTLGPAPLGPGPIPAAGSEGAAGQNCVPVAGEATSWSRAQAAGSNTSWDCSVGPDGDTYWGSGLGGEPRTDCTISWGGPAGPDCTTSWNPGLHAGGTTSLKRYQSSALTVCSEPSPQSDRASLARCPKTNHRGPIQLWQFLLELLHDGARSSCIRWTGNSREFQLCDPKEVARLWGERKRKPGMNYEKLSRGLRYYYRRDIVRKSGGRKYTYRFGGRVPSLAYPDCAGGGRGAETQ
In short: as §1

[17] = molecular target: T11, ELF3 (Homo sapiens, UniProt P78545 1-371); settings: protein: recombinant; tags: N-terminal GST; dsDNA, one strand shown
T11 sequence: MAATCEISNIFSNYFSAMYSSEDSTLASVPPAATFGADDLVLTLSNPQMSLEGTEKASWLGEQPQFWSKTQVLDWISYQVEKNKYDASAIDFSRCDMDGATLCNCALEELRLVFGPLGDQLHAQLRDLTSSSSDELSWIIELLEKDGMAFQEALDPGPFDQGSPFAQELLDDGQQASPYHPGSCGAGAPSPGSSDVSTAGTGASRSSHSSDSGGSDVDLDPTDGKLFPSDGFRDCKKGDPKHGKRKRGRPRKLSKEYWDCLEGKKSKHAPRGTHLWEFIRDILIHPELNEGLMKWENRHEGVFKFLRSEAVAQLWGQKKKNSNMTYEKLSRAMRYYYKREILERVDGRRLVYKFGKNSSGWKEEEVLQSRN
In short: as §1

[18] = molecular target: CRX (Homo sapiens, UniProt O43186 1-299); settings: protein: recombinant; tags: N-terminal GST; dsDNA, one strand shown
Chain of CRX (O43186 whole entry): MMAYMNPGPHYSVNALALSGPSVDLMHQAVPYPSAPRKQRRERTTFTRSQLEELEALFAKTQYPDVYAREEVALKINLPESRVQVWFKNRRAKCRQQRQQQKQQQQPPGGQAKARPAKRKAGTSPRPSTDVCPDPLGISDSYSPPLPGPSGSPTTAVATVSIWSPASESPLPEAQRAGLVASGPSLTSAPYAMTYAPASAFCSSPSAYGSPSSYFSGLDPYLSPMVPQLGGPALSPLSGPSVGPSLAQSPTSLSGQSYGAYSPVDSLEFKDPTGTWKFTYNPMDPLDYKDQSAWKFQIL
In short: as §1

[19] = molecular target: ETV1 (Homo sapiens, UniProt P50549 1-477); settings: protein: recombinant; tags: N-terminal GST; dsDNA, one strand shown
Chain of ETV1 (P50549 whole entry): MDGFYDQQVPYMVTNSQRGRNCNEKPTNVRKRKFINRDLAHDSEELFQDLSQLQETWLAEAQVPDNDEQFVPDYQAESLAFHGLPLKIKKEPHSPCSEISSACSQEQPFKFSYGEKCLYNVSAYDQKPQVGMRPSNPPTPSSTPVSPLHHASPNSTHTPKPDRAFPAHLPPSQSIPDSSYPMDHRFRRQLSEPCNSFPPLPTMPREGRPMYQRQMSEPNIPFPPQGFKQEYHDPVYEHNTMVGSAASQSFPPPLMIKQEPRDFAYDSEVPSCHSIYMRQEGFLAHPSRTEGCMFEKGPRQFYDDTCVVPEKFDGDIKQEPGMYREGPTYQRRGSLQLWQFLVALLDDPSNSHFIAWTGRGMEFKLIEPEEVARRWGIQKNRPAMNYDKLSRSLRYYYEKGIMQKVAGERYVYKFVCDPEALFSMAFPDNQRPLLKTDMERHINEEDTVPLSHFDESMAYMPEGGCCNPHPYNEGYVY
In short: as §1

Sequence: TCCATC
- binding signal [1]: 1.28 fold enrichment (6-mer frequency, TF over GST control)
- binding signal [2]: 1.28 fold enrichment (6-mer frequency, TF over GST control)
- binding signal [3]: 1.15 fold enrichment (6-mer frequency, TF over GST control)
- binding signal [4]: 1.17 fold enrichment (6-mer frequency, TF over GST control)
- binding signal [5]: 1.29 fold enrichment (6-mer frequency, TF over GST control)
- binding signal [6]: 1.2 fold enrichment (6-mer frequency, TF over GST control)
- binding signal [7]: 1.19 fold enrichment (6-mer frequency, TF over GST control)
- binding signal [8]: 1.16 fold enrichment (6-mer frequency, TF over GST control)
- binding signal [9]: 1.28 fold enrichment (6-mer frequency, TF over GST control)
- binding signal [10]: 1.21 fold enrichment (6-mer frequency, TF over GST control)
- binding signal [11]: 1.22 fold enrichment (6-mer frequency, TF over GST control)
- binding signal [12]: 1.16 fold enrichment (6-mer frequency, TF over GST control)
- binding signal [13]: 1.06 fold enrichment (6-mer frequency, TF over GST control)
- binding signal [14]: 1.13 fold enrichment (6-mer frequency, TF over GST control)
- binding signal [15]: 1.26 fold enrichment (6-mer frequency, TF over GST control)
- binding signal [16]: 1.32 fold enrichment (6-mer frequency, TF over GST control)
- binding signal [17]: 1.11 fold enrichment (6-mer frequency, TF over GST control)
- binding signal [18]: 1.15 fold enrichment (6-mer frequency, TF over GST control)
- binding signal [19]: 1.17 fold enrichment (6-mer frequency, TF over GST control)
